Data published in PubChem BioAssay (EPA / NIEHS).
Calls of active or inactive are those of the source. The calls were made as follows: active = hit-call score of the fitted dose curve at least 0.9, where 1 is the maximum; inactive = score below 0.9.

Legend:
Conditions in all cases: mRNA level, 48 h; actives raise or lower the signal
[1] = read-out: ABC Transporter (ABCB11), ABCB11 (gene 8647); assay: LTEA_HepaRG_ABCB11: Life Technologies and Expression Analysis (LTEA) Assay for ABC Transporter (ABCB11) using HepaRG (AID 2283463)
Procedure, shortened: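 Differentiated human HepaRG cells in serum-free induction medium, dosed in duplicate for 48 h. Eight-point half-log series from 100 uM in 0.5% DMSO; ABCB11 mRNA by qRT-PCR, normalized to ACTB, GAPDH, POLR2A, fitted bidirectionally versus DMSO.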

[2] = read-out: ABC Transporter (ABCC2), ABCC2 (gene 1244); assay: LTEA_HepaRG_ABCC2: Life Technologies and Expression Analysis (LTEA) Assay for ABC Transporter (ABCC2) using HepaRG (AID 2283464)
Procedure, shortened: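 HepaRG, 48 h post-plating; serum-free induction medium; cpd 8-pt, 100 uM top, half-log, 0.5% DMSO, duplicate, 48 h. Readout: ABCC2 mRNA by qRT-PCR, norm. ACTB/GAPDH/POLR2A. Bidirectional fit vs DMSO baseline.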

[3] = read-out: Broad substrate specificity ATP-binding cassette transporter ABCG2 (Homo sapiens) (UniProt Q9UNQ0); assay: LTEA_HepaRG_ABCG2: Life Technologies and Expression Analysis (LTEA) Assay for ABC Transporter (ABCG2) using HepaRG (AID 2283465)
Procedure, shortened: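 Differentiated HepaRG cells were exposed for 48 h in serum-free induction medium to 8 half-log concentrations, top 100 uM, in 0.5% DMSO. ABCG2 mRNA was measured by qRT-PCR, normalized to ACTB, GAPDH and POLR2A, with bidirectional fitting versus DMSO.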

[4] = read-out: ATP-citrate lyase (ACLY), ACLY (gene 47); assay: LTEA_HepaRG_ACLY: Life Technologies and Expression Analysis (LTEA) Assay for ATP-citrate lyase (ACLY) using HepaRG (AID 2283466)
Procedure, shortened: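 Differentiated HepaRG cells exposed 48 h in serum-free induction medium to eight half-log concentrations up to 100 uM in 0.5% DMSO, duplicates. Transcript measured by Fluidigm TaqMan qRT-PCR, normalized to ACTB, GAPDH, POLR2A; bidirectional fit versus DMSO.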

[5] = read-out: Peroxisomal acyl-coenzyme A oxidase 1 (ACOX1) gene, ACOX1 (gene 51); assay: LTEA_HepaRG_ACOX1: Life Technologies and Expression Analysis (LTEA) Assay for Peroxisomal acyl-coenzyme A oxidase 1 (ACOX1) gene using HepaRG (AID 2283467)
Procedure, shortened: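 HepaRG cells, plated 48 h then switched to serum-free induction medium, were exposed in duplicate for 48 h to 8-point half-log concentrations up to 100 uM in 0.5% DMSO. ACOX1 mRNA was measured by qRT-PCR, normalized to ACTB/GAPDH/POLR2A, and fitted bidirectionally versus DMSO.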

[6] = read-out: Alkaline Phosphatase, Placental (ALPP) gene, ALPP (gene 250); assay: LTEA_HepaRG_ALPP: Life Technologies and Expression Analysis (LTEA) Assay for Alkaline Phosphatase, Placental (ALPP) gene using HepaRG (AID 2283468)
Procedure, shortened: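 HepaRG, 48 h plating then 48 h dosing, serum-free induction medium, 0.5% DMSO. 8 conc, half-log, max 100 uM, duplicates. Endpoint: ALPP transcript by qRT-PCR, housekeeping-normalized; gain or loss fitted vs DMSO.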

[7] = read-out: Bcl-2 (BAD) gene, BAD (gene 572); assay: LTEA_HepaRG_BAD: Life Technologies and Expression Analysis (LTEA) Assay for Bcl-2 (BAD) gene using HepaRG (AID 2283469)
Procedure, shortened: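 Differentiated HepaRG cells were exposed in duplicate in 0.5% DMSO for 48 h to eight-point half-log concentrations up to 100 uM. BAD mRNA was measured by Fluidigm TaqMan qRT-PCR, normalized to ACTB, GAPDH and POLR2A, and fitted bidirectionally against DMSO.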

[8] = read-out: Bcl-2 (BAX) gene, BAX (gene 581); assay: LTEA_HepaRG_BAX: Life Technologies and Expression Analysis (LTEA) Assay for Bcl-2 (BAX) gene using HepaRG (AID 2283470)
Procedure, shortened: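 Concentration-response endpoint fitted in both directions relative to 0.5% DMSO vehicle. Human HepaRG cultures receive test chemicals for 48 h at up to 100 uM; BAX mRNA is quantified by qRT-PCR against housekeeping genes.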

[9] = read-out: adenosine kinase (ADK) gene, ADK (gene 132); assay: LTEA_HepaRG_ADK: Life Technologies and Expression Analysis (LTEA) Assay for adenosine kinase (ADK) gene using HepaRG (AID 2283471)
Procedure, shortened: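 ADK expression quantified by qRT-PCR, normalised to three housekeeping genes, after 48 h exposure of HepaRG cells to eight concentrations (top 100 uM, half-log steps, duplicate, 0.5% DMSO). Up- or down-regulation fitted relative to vehicle.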

[10] = read-out: Alpha-fetoprotein (AFP) gene, AFP (gene 174); assay: LTEA_HepaRG_AFP: Life Technologies and Expression Analysis (LTEA) Assay for Alpha-fetoprotein (AFP) gene using HepaRG (AID 2283472)
Procedure, shortened: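 After a 48 h plating period, cells are moved to serum-free induction medium and dosed in duplicate (100 uM maximum, half-log dilutions, 0.5% DMSO) for another 48 h. Total RNA goes to TaqMan qRT-PCR; AFP signal is housekeeping-normalized.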

[11] = read-out: BCL2L11 (gene 10018); assay: LTEA_HepaRG_BCL2L11: Life Technologies and Expression Analysis (LTEA) Assay for Bcl-2 (BCL2L11) gene using HepaRG (AID 2283473)
Procedure, shortened: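 Read-out is BCL2L11 transcript level by qRT-PCR, normalized to three housekeeping genes and fitted bidirectionally against 0.5% DMSO vehicle. HepaRG cells received chemicals for 48 h in serum-free induction medium, 100 uM down in half-log dilutions.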

[12] = read-out: Apolipoprotein A-V (APOA5) gene, APOA5 (gene 116519); assay: LTEA_HepaRG_APOA5: Life Technologies and Expression Analysis (LTEA) Assay for Apolipoprotein A-V (APOA5) gene using HepaRG (AID 2283474)
Procedure, shortened: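 Readout is APOA5 transcript level by qRT-PCR on Fluidigm dynamic arrays, normalized to three housekeeping genes. HepaRG cultures received chemicals for 48 h at up to 100 uM (half-log steps, 0.5% DMSO), with gain or loss scored relative to DMSO.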

[13] = read-out: Apoptosis regulator Bcl-2 (Homo sapiens) (UniProt P10415); assay: LTEA_HepaRG_BCL2: Life Technologies and Expression Analysis (LTEA) Assay for Bcl-2 gene using HepaRG (AID 2283475)
Procedure, shortened: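 Expression change of BCL2 mRNA in HepaRG after 48 h dosing, quantified by TaqMan qRT-PCR against three endogenous controls. Concentration-response used eight points up to 100 uM, vehicle 0.5% DMSO.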

[14] = read-out: Bcl-2 (BID) gene, BID (gene 637); assay: LTEA_HepaRG_BID: Life Technologies and Expression Analysis (LTEA) Assay for Bcl-2 (BID) gene using HepaRG (AID 2283476)
Procedure, shortened: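 Gain or loss of BID expression is fitted relative to 0.5% DMSO vehicle. Human HepaRG liver cells received a 48 h chemical exposure over an eight-point concentration range.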

[15] = read-out: Caspase-3 (Homo sapiens) (UniProt P42574); assay: LTEA_HepaRG_CASP3: Life Technologies and Expression Analysis (LTEA) Assay for cysteine-aspartic acid protease (CASP3) using HepaRG (AID 2283477)
Procedure, shortened: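 Read-out is CASP3 mRNA level by TaqMan qRT-PCR in human HepaRG cells after 48 h chemical exposure. Eight half-log concentrations topping at 100 uM were tested in 0.5% DMSO; gain or loss was fitted relative to DMSO.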

[16] = read-out: Cytochrome P450 (CYP24A1), CYP24A1 (gene 1591); assay: LTEA_HepaRG_CYP24A1: Life Technologies and Expression Analysis (LTEA) Assay for Cytochrome P450 (CYP24A1) using HepaRG (AID 2283478)
Procedure, shortened: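 HepaRG, 48 h chemical exposure, 8-pt half-log CRC from 100 uM, 0.5% DMSO vehicle, duplicates. Endpoint: CYP24A1 mRNA by Fluidigm TaqMan qRT-PCR, normalized ACTB/GAPDH/POLR2A; gain/loss fit vs DMSO.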

[17] = read-out: Cytochrome P450 (CYP1A2), CYP1A2 (gene 1544); assay: LTEA_HepaRG_CYP1A2: Life Technologies and Expression Analysis (LTEA) Assay for Cytochrome P450 (CYP1A2) using HepaRG (AID 2283479)
Procedure, shortened: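 CYP1A2 transcript induction or loss, quantified by Fluidigm qRT-PCR against three housekeeping genes, was fitted bidirectionally against 0.5% DMSO controls. Human HepaRG cells received eight half-log concentrations from 100 uM over 48 h.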

[18] = read-out: cysteine-aspartic acid protease (CASP8), CASP8 (gene 841); assay: LTEA_HepaRG_CASP8: Life Technologies and Expression Analysis (LTEA) Assay for cysteine-aspartic acid protease (CASP8) using HepaRG (AID 2283480)
Procedure, shortened: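 Differentiated HepaRG cells in serum-free induction medium, 48 h exposure, eight-point half-log series from 100 uM in 0.5% DMSO, duplicates. CASP8 mRNA by qRT-PCR, normalized to ACTB, GAPDH, POLR2A; bidirectional fit versus DMSO.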

[19] = read-out: Cytochrome P450 (CYP2B6), CYP2B6 (gene 1555); assay: LTEA_HepaRG_CYP2B6: Life Technologies and Expression Analysis (LTEA) Assay for Cytochrome P450 (CYP2B6) using HepaRG (AID 2283481)
Procedure, shortened: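 HepaRG cells plated 48 h, switched to serum-free induction medium, then dosed 48 h (8 points, half-log from 100 uM, 0.5% DMSO). RNA isolated; CYP2B6 expression measured by qRT-PCR; gain or loss fitted relative to DMSO.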

[20] = read-out: Cytochrome P450 2C19 (Homo sapiens) (UniProt P33261); assay: LTEA_HepaRG_CYP2C19: Life Technologies and Expression Analysis (LTEA) Assay for CYP2C19 using HepaRG (AID 2283482)
Procedure, shortened: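 Transcript levels of CYP2C19 were quantified by qRT-PCR after HepaRG cells were treated for 48 hours with test chemicals up to 100 uM (eight half-log concentrations, 0.5% DMSO vehicle). Gain or loss of signal was fitted relative to DMSO.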

Measured: AC50

Sequence of Apoptosis regulator Bcl-2 (Homo sapiens) (P10415 whole entry, looked up): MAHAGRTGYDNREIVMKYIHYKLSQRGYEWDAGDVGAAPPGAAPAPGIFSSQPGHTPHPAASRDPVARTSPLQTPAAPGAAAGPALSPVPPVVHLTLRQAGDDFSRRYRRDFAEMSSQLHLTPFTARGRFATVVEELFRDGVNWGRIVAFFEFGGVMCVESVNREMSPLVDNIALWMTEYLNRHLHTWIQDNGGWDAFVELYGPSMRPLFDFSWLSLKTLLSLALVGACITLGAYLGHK
Sequence of Cytochrome P450 2C19 (Homo sapiens) (P33261 whole entry, looked up): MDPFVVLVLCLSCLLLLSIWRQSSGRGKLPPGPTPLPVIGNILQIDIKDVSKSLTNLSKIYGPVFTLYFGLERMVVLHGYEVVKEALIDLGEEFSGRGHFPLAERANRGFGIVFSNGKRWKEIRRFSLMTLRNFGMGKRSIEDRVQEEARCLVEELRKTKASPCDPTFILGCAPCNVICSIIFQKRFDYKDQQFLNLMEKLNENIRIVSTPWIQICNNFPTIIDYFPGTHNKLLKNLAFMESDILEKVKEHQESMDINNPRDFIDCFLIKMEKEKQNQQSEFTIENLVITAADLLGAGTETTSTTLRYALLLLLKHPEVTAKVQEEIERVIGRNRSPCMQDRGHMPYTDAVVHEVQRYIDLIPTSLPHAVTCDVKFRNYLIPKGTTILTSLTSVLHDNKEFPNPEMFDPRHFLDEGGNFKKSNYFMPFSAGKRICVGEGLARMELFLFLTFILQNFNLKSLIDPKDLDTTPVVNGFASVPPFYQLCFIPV
Sequence of Caspase-3 (Homo sapiens) (P42574 whole entry, looked up): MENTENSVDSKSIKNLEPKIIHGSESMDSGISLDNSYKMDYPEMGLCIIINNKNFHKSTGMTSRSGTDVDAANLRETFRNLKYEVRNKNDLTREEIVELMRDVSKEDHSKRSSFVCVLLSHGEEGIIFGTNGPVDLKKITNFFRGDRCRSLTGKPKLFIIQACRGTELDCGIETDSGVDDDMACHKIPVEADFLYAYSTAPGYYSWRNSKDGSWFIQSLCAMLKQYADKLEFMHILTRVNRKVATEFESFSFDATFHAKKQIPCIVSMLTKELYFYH
Sequence of Broad substrate specificity ATP-binding cassette transporter ABCG2 (Homo sapiens) (Q9UNQ0 whole entry, looked up): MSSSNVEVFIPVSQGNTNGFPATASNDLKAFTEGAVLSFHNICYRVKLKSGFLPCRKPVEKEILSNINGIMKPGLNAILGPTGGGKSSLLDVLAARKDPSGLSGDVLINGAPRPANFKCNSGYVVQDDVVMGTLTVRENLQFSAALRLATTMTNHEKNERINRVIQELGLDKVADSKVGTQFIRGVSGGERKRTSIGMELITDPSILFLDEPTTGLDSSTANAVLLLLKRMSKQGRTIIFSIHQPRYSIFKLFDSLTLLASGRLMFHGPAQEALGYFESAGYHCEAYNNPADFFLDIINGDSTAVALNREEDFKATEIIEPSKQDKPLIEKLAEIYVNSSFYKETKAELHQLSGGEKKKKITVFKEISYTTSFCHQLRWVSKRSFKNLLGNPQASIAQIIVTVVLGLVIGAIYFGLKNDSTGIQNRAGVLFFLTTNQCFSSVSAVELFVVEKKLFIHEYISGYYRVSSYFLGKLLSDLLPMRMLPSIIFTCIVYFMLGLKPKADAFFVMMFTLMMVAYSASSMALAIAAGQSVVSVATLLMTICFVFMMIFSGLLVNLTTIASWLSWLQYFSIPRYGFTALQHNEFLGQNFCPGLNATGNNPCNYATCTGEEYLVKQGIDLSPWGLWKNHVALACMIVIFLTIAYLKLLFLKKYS

CCCCC(CC)COC(=O)CCCCCCCCC(=O)OCC(CC)CCCC (stereo not given)
inactive: [1] | [2] | [3] | [4] | [5] | [6] | [7] | [8] | [9] | [10] | [11] | [12] | [13] | [14] | [15] | [16] | [17] | [18] | [19] | [20]

Nc1ccc(Nc2ccccc2)cc1
inactive: [2] | [3] | [4] | [5] | [8] | [9] | [11] | [12] | [13] | [14] | [15] | [16] | [18] | [20]
active: [1] 69.2 µM | [6] 50 µM | [7] 11.9 µM | [10] 75.9 µM | [17] 4.54 µM | [19] 33.7 µM

O=P(OC(CCl)CCl)(OC(CCl)CCl)OC(CCl)CCl
inactive: [2] | [5] | [7] | [15] | [16]
active: [1] 66.6 µM | [3] 78.5 µM | [4] 75.9 µM | [6] 0.259 µM | [8] 84.5 µM | [9] 0.272 µM | [10] 15.8 µM | [11] 83.8 µM | [12] 50 µM | [13] 88.3 µM | [14] 0.232 µM | [17] 80 µM | [18] 0.209 µM | [20] 84.9 µM

CCOc1cccc(-n2cc(C(=O)N3CCN(c4cc(C(=O)O)c5ccccc5c4)CC3)nc2-c2ccc(C)cc2)c1
active: [1] 35.5 µM | [2] 77.1 µM | [3] 85.6 µM | [4] 86.6 µM | [5] 70.1 µM | [6] 24.1 µM | [8] 12.5 µM | [9] 82.9 µM | [10] 29.8 µM | [11] 87.8 µM | [12] 64.2 µM | [14] 80.7 µM | [15] 82.9 µM | [17] 27.7 µM | [18] 87.9 µM | [19] 26.5 µM | [20] 32.6 µM
inactive: [7] | [16]

O=C(O)CCN(C1(C(=O)NO)CCCC1)S(=O)(=O)c1ccc(Oc2ccc(F)cc2)cc1
inactive: [1] | [2] | [3] | [4] | [5] | [6] | [7] | [9] | [10] | [11] | [12] | [13] | [14] | [15] | [16] | [17] | [18] | [19] | [20]

CC[C@H]1OC(=O)[C@H](C)[C@@H](O[C@H]2C[C@@](C)(OC)[C@@H](O)[C@H](C)O2)[C@H](C)[C@@H](O[C@@H]2O[C@H](C)C[C@H](N(C)C)[C@H]2O)[C@](C)(O)C[C@@H](C)C(=O)[C@H](C)[C@@H](O)[C@]1(C)O
active: [17] 59.1 µM | [19] 5.59 µM
inactive: [1] | [2] | [3] | [4] | [5] | [6] | [7] | [8] | [10] | [11] | [12] | [14] | [15] | [16] | [18] | [20]
